The values below come from PubChem BioAssay.

Experiment [1] can be described thus: stimulators of nuclear beta-catenin in C2C12, primary screen, imaging, WNT3A-conditioned medium, mouse C2C12, NPC library (AID 1117326; in the data active = nuclear beta-catenin stimulation mostly above about 4.2%, no sharp cut-off; inactive = mostly below about 10%). The conditions noted are these: stronger effect = higher value.
Experiment [2] can be described thus: stimulators of insulin release from INS-1E, primary screen, cell-based, 5 mM glucose, NPC library (AID 1117329;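 active = compound raises insulin release from rat beta cells at 5 mM glucose, no numeric limit stated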). The conditions noted are these: rat INS-1E insulin secretion, at 10 µM, stronger effect = higher value.
The nature of experiment [3]: growth inhibition of GSK3B-pretreated HCT116 cells – cell-based, CellTiter-Glo, 0.2 to 20 µM (AID 1117336;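 active = compounds lowering colon cancer cell viability after pretreatment blocking the GSK3B kinase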). Particulars: HCT116 viability after GSK3B inhibitor, at 20 µM, stronger effect = higher value. (In general: Cellular ATP, detected with luciferase, serves as a proxy for viable cell number.)
Experiment [4] can be described thus: inhibition of endothelial tube formation, primary screen, imaging, VEGF stimulated, CD31 staining, tube area, NPC library (AID 1117340;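 active = compound that reduces growth-factor-driven endothelial tube area in a mixed cell culture, no cutoff stated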). The conditions noted are these: VEGF-stimulated ADSC/ECFC co-culture, at 10 µM, stronger effect = higher value.
The nature of experiment [5]: glucagon-like peptide 1 release enhancers, primary assay, NCI-H716 cell line, NPC library (AID 1117341;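 active = compound raises GLP1 secretion from the human gut endocrine cells, with no numeric limit stated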). The conditions noted are these: NCI-H716 cells, at 10 µM, stronger effect = higher value.
Experiment [6] is described as follows: HCT116 colon cancer cell growth inhibition, primary screen, CellTiter-Glo luminescence, NPC library (AID 1117342;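 active = compounds that lower survival of HCT116 colon cancer cells in the luminescence readout, no numeric limit stated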). The conditions noted are these: at 20 µM (top of the series).
The nature of experiment [7]: CellTiter-Glo luminescent readout of SW480 viability loss, NPC library primary (AID 1117343;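 active = compounds that lower viability of the colon cancer cells in the luminescence readout, with no numeric limit stated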). The conditions noted are these: CellTiter-Glo luminescence; at 20 µM (top of the series).
Experiment [8] in a line: decreased DLD-1 cellular survival, CellTiter-Glo luminescent readout, NPC compound collection, primary HTS (AID 1117346;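 active = compounds that lower survival of DLD-1 colon cancer cells in the luminescence readout, no cutoff given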). The conditions noted are these: DLD-1 viability, CellTiter-Glo luminescence; at 20 µM (top of the series).
The target of experiment [9] is 6-phosphogluconate dehydrogenase, decarboxylating (Homo sapiens) (UniProt P52209). Description: 6PGD enzyme inhibitors, primary screen, biochemical, human, recombinant enzyme, NADPH absorbance (AID 1159550;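 active = at least 20% inhibition of 6-phosphogluconate dehydrogenase activity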). The conditions noted are these: recombinant 6PGD, NADPH absorbance 341 nm; at 10 µM; stronger effect = higher value.
6-phosphogluconate dehydrogenase, decarboxylating (Homo sapiens), sequence (P52209 whole entry, looked up): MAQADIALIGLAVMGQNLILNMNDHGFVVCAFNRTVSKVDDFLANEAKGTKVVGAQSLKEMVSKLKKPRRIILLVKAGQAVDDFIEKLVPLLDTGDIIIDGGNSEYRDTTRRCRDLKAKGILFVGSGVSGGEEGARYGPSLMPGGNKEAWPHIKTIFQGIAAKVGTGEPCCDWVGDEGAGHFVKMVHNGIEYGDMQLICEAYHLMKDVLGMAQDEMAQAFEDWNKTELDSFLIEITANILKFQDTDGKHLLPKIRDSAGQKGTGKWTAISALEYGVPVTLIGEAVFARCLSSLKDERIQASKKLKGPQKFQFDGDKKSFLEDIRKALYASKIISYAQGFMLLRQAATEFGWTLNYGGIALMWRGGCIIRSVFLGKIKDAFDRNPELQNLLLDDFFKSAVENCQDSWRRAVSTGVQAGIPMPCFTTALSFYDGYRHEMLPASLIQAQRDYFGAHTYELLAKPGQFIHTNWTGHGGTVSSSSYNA
Experiment [10] is described as follows: differential killing of epithelial or mesenchymal cells, primary screen, imaging, PC-3E GFP, TEM4-18 mCherry, co-culture (AID 1345086;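 active = compounds killing one labelled cell type while sparing the other, by normalised counts and ratio limits, not self-fluorescent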;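 for all read-outs here: cells exposed to compound for 72 h before imaging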;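 for red/green cell ratio (normalised): normalised mesenchymal count divided by normalised epithelial count so high means epithelial killing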). The conditions noted are these: imaging cell counts, at 1 µM; for red/green cell ratio (normalised): actives lie on both sides, counts scaled to control wells, 1 = unselective.
Experiment [11] can be described thus: survival rescue of mitochondrial mutant cells in low glucose, primary screen, MELAS cybrids, Rieske KO mouse fibroblasts, CellTiter-Glo (AID 1508586;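 active = mean z-score across replicates of 1.96 or higher in either the MELAS or the Rieske mutant cell line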;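 note: z relative to plate mean and SD of compound and empty wells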).
The target in experiment [12] is NAD(+) hydrolase SARM1 (Homo sapiens) (UniProt Q6SZW1). The experiment is described as follows: SARM1 TIR NADase inhibitors, cell lysate, NAD-Glo luminescence (AID 1508614;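 active = compound whose remaining NAD level is above about 45 nM, limit read from the data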;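 note: higher remaining NAD means stronger inhibition of SARM1 NADase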). The conditions noted are these: SAM-TIR HEK293T lysate NADase, at 1 µM, stronger effect = higher value.
NAD(+) hydrolase SARM1 (Homo sapiens), sequence (Q6SZW1 whole entry, looked up, the tested form may be a part): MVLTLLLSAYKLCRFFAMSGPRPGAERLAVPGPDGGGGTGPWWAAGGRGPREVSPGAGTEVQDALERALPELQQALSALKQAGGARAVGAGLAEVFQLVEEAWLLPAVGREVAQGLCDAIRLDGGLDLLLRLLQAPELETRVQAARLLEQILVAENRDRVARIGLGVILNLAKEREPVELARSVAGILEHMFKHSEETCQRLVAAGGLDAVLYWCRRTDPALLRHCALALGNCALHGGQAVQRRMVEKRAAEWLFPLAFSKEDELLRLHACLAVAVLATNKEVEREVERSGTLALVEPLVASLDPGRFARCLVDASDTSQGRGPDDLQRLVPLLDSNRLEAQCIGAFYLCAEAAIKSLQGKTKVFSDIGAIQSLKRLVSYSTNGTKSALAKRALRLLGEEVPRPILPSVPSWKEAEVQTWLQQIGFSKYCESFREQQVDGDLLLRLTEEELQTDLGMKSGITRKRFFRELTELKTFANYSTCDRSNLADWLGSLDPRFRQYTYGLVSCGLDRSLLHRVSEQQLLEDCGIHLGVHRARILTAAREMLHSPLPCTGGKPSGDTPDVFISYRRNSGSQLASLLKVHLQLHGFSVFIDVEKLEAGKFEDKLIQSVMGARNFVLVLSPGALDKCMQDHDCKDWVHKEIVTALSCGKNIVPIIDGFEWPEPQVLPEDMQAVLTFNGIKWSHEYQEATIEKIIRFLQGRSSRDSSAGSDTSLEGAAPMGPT
The target in experiment [13] is Mitogen-activated protein kinase 7 (Homo sapiens) (UniProt Q13164). The experiment is described as follows: ERK5 transactivation activators in reporter cells, primary screen, cell-based, HTS (AID 1508626;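 active = luciferase signal above three times the same-plate solvent-only control wells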;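 note: luciferase driven by Gal4-ERK5 fusion binding five Gal4 sites before minimal TATA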). The conditions noted are these: HeLa Gal4-ERK5 transactivation, 18 h, at 5 µM, stronger effect = higher value.
Mitogen-activated protein kinase 7 (Homo sapiens), sequence (Q13164 whole entry, looked up, the tested form may be a part): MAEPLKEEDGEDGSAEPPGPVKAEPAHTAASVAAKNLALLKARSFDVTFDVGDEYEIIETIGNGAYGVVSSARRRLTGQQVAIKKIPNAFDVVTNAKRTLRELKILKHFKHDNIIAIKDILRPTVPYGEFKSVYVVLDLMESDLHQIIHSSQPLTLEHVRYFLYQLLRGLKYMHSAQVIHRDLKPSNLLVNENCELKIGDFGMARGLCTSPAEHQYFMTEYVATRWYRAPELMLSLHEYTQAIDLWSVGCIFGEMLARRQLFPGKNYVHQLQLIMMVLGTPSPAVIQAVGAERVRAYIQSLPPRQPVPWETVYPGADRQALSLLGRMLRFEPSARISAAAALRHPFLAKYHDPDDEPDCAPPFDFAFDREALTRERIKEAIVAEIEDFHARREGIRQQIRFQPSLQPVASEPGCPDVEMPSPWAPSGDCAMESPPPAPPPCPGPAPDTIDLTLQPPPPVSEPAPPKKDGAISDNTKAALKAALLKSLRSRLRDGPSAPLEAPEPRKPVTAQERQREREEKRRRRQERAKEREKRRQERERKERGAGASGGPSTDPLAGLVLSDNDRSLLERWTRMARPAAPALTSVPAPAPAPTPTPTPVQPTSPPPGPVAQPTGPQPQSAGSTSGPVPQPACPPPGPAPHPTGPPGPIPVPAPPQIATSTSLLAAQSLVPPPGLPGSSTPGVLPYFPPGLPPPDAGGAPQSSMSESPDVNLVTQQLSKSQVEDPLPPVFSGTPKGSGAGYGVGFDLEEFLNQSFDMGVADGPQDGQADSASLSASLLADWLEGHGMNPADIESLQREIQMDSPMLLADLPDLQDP
Experiment [14] has as its system F380Y. Description: modulators of BK channel variants, profiling panel, selectivity assay, cell-based, U2OS BacMam, thallium flux, beta subunits (AID 1259406).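 Note: initial slope of Thallos dye fluorescence rise after thallium is added; log ratio against the mean of 0.3% DMSO vehicle wells on the same plate.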 The conditions noted are these: at 30 µM.
Experiment [15] relates to F380Y/beta2Delta. Described as above. Particulars: at 30 µM.
Experiment [16] concerns the target Calcium-activated potassium channel subunit alpha-1 (Homo sapiens) + Leucine-rich repeat-containing protein 26 (Homo sapiens) (UniProt Q12791+Q2I0M4). Described as above. Particulars: F380Y/Slo1WT/gamma1, at 30 µM.
For experiment [17], the system named is R275C. Described as above. Particulars: at 30 µM.
For experiment [18], the system named is R275C/beta1. The description is as above. The conditions noted are these: at 30 µM.
Experiment [19] deals with R275C/beta2Delta. Described as above. Particulars: at 30 µM.
A short description of experiment [20]: sensitizers of A549 cells to miR-34 induction, primary screen, imaging, A549 dox-inducible miR-34, nuclei and caspase counts (AID 1347080;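 active = compounds whose cell count with miR-34 switched on is under 0.7 times the count with it off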). Particulars: A549 miR-34 inducible, Hoechst nuclei count, 48 h.
[21] abbreviates: measured here: epithelial PC-3E GFP cell survival.
The mark [22] stands for this setting: measured here: mesenchymal TEM4-18 mCherry cell survival.
The mark [23] stands for this setting: MELAS cybrid survival, CellTiter-Glo 48 h, stronger effect = higher value.
Where [24] appears, read: Rieske KO mouse fibroblast survival, CellTiter-Glo 72 h.

SMILES strings stand for the structures. Values joined by “and” are separate entries in the source; they are usually repeats but may differ in a detail not shown here. Equal values may be shown once. Active and inactive are the calls of the source.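 Rule for the calls, unless noted: active = thallium flux through the channel raised or lowered by more than 3 SD from vehicle-only wells, actives on both sides; inactive = the rest.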

As usually defined, the inhibition is the change of the read-out against control, counted positive when it falls.

Calcium-activated potassium channel subunit alpha-1 (Homo sapiens) + Leucine-rich repeat-containing protein 26 (Homo sapiens), sequence (Q2I0M4 whole entry, looked up, one chain of several): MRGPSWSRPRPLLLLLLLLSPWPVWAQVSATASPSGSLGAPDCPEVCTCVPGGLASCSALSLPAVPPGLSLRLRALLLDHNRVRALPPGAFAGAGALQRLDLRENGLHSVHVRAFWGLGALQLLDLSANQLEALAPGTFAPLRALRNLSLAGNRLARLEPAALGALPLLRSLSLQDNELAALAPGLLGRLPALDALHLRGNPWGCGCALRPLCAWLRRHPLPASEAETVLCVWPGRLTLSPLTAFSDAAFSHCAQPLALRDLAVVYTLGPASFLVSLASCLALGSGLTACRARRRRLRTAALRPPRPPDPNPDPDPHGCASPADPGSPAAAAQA

Turning to `COc1ccc2cc(CCC(C)=O)ccc2c1`, the nuclear beta-catenin stimulation was 5.3% (inactive) in [1] (at 10 µM) and 3.7% in experiment [1] (stimulation, at 2 µM). In addition, the insulin secretion stimulation in [2] was 1.5% (inactive). In addition, the viability decrease in [3] was -7.2% (inactive). The tube area decrease in experiment [4] was -5.2% (inactive). The GLP1 secretion stimulation in experiment [5] was 0.4% (inactive). Moreover, the inhibition of viability in [6] is -6.2% (inactive). Besides, the viability decrease (inhibition) is 4.5% (inactive) in [7] and -3.8% (active) in experiment [8]. For the same compound, in experiment [9], the inhibition was -24.5% (inactive). Besides, in [10], the red/green cell ratio (normalised) was 1.14 (inactive). Moreover, the figures for the normalised cell number in experiment [10] (setting [21]) and in experiment [10] (setting [22]) were 1.12 and 1.27, respectively. Further, the z-score in experiment [11] (setting [23]) was -0.0447 (inactive) and 0.0297 (inactive) and 0.548 (inactive); in [11] (setting [24]) it was -0.132 and -0.0567 and -0.121. For the same compound, the remaining NAD in [12] is 10 nM (inactive). In addition, in experiment [13], the luciferase signal was 92 AU (inactive). For the same compound, the log fold change Tl+ flux in experiment [14] was -0.158 (active); in [15] it was -0.0818 (active); in experiment [16], -0.0634 (inactive); in [17], -0.0871 (active); in [18] it was -0.284 (active); in experiment [19], -0.233 (active).

For `COc1cc(NC(C)CCCN)c2ncccc2c1` (stereo not drawn), the nuclear beta-catenin stimulation in experiment [1] (at 10 µM) is 1.4% (inactive); in experiment [1] (stimulation, at 2 µM), 1.8%. For the same compound, the insulin secretion stimulation in experiment [2] was 0.4% (inactive). In [3], the viability decrease is 102% (active). The tube area decrease in [4] was 11.2% (inactive). Besides, the GLP1 secretion stimulation in experiment [5] was 2.7% (inactive). Besides, the inhibition of viability in experiment [6] was 97.2% (active). For the same compound, the viability decrease (inhibition) in experiment [7] is 71.5% (active); in experiment [8] it was 47.3% (inactive). In addition, the inhibition in [9] is -0.957% (inactive). The red/green cell ratio (normalised) in experiment [10] was 1.43 (inactive). Also, the normalised cell number in experiment [10] (setting [21]) is 0.94; in [10] (setting [22]) it was 1.34. Besides, the z-score was -0.353 (inactive) and -0.329 (inactive) and 0.456 (inactive) in experiment [11] (setting [23]); -0.221 and -0.189 and 1.47 in experiment [11] (setting [24]). Besides, the remaining NAD in [12] was 10 nM (inactive). Further, the luciferase signal in experiment [13] was 32 AU (inactive). In addition, the log fold change Tl+ flux in [14] is -0.0858 (inactive); in experiment [15], -0.141 (active); in [16], -0.0425 (inactive); in experiment [17], -0.164 (active); in experiment [18], 0.0817 (inactive); in experiment [19], 0.0117 (inactive).

For `Cn1c(=O)c2[nH]cnc2n(C)c1=O`, the nuclear beta-catenin stimulation in experiment [1] (at 10 µM) was 1.1% (inactive); in experiment [1] (stimulation, at 2 µM) it was 0.3%. For the same compound, the insulin secretion stimulation in experiment [2] was 0.2% (inactive). Also, the viability decrease in experiment [3] was 0.3% (inactive). In experiment [4], the tube area decrease was -10.1% (inactive). Moreover, the GLP1 secretion stimulation in experiment [5] is -0.8% (inactive). Also, in [6], the inhibition of viability is 6% (inactive). For the same compound, the values for the viability decrease (inhibition) in experiment [7] and in experiment [8] were 20.4% (inactive) and -2.35% (inactive), respectively. Moreover, the inhibition in experiment [9] is 4.58% (inactive). Besides, in experiment [12], the remaining NAD was 10 nM (inactive). Besides, the luciferase signal in [13] was 96 AU (inactive). The log fold change Tl+ flux in experiment [14] was 0.0321 (inactive); in experiment [15], -0.0514 (inactive); in experiment [16], -0.0341 (inactive); in [17], 0.000907 (inactive); in experiment [18], 0.0503 (inactive); in experiment [19], -0.00245 (inactive).

Turning to `C[C@H]1C[C@@H]2[C@H]([C@@H](O)C[C@@]3(C)[C@H]2CC[C@]3(O)C(=O)CO)[C@@]2(C)C=CC(=O)C=C12`, the nuclear beta-catenin stimulation is -1.3% (inactive) in [1] (at 10 µM) and 0% in experiment [1] (stimulation, at 2 µM). In addition, the insulin secretion stimulation in experiment [2] is 2.2% (inactive). Further, the viability decrease in experiment [3] is -8.4% (inactive). Further, the tube area decrease in experiment [4] is -6.1% (inactive). The GLP1 secretion stimulation in [5] is 1% (inactive). In addition, the inhibition of viability in experiment [6] was 2.5% (inactive). Also, the viability decrease (inhibition) in experiment [7] is 3.7% (inactive); in experiment [8], -5% (inactive). In addition, the inhibition in experiment [9] was 12.4% (inactive). Also, the fold change in experiment [20] (stronger effect = lower value, cell number ratio, induced over uninduced) was 0.959 (inactive) and 0.809 (inactive) and 0.808 (inactive); in experiment [20] (measured here: relative caspase fold change +Dox/-Dox), 0.739 and 1.35 and 1.33. Besides, the cell count in experiment [20] (measured here: total cells with miR-34 induction, stronger effect = lower value) was 7180 and 6410 and 5950; in experiment [20] (measured here: total cells without miR-34 induction), 7490 and 7930 and 7360. For the same compound, the z-score in experiment [11] (setting [23]) is 0.0891 (inactive) and -0.0037 (inactive); in [11] (setting [24]), -0.286 and 1.09. Also, in experiment [12], the remaining NAD was 10 nM (inactive). Also, the luciferase signal in experiment [13] was 100 AU (inactive). Further, the log fold change Tl+ flux in [14] was 0.00302 (inactive); in experiment [15] it was 0.00102 (inactive); in [16] it was -0.0378 (inactive); in [17] it was -0.0399 (inactive); in experiment [18], -0.0807 (inactive); in experiment [19], 0.0437 (inactive).
